Measurements from PubChem BioAssay AID1814 (Broad Institute, 2009).
The campaign covered roughly 300,000 compounds. About 22,000 (7.3%) were called active. Not shown: some 2% with an inconclusive outcome. Shown is part of a subset that was picked to be rich in actives. Unmarked numbers belong to inactive results. No stated cut-off is given here; in the data, active means activity score below about -60%; inconclusive means mostly about -28% to -61%; inactive means positive scores.

Assay: Activators via SNCA 5'UTR binding, MLPCN (AID 1814)
Conditions: alpha-synuclein 5'UTR reporter, activators screen; stronger effect = lower value; tested at 7.5 µM

SMILES	activity score
COc1cccc(/C(C)=N/Nc2ncc(Cl)cc2Cl)c1	-119% (active)
COc1cccc(-c2nn(-c3ccccc3)cc2/C=C(\C#N)C(=O)NCCCn2ccnc2)c1	-65.4% (active)
Clc1ccc(Nc2ccc3ccccc3n2)cc1	-61.9% (active)
O=C(CSc1ccccc1)Nc1ccc(NC(=O)c2ccco2)cc1	-68.2% (active)
CCCC1(C(=O)OC)NC(c2ccco2)C2C(=O)N(C)C(=O)C21 (stereo not drawn)	27.8%
N=c1c2c3c(sc2nc2n1CCCCC2)CCCC3	-89.5% (active)
O=C(CSC(=S)N1CCCCC1)c1c(F)cccc1F	-175% (active)
C=CCN(C(=O)Nc1ccc2oc(C)nc2c1)c1ccccc1	-65.8% (active)
CC1CCCC(NC(=O)c2cccc(N3CCCC3=O)c2)C1C (stereo not drawn)	-74.5% (active)
COCn1c(COc2ccccc2)nc2ccccc21	-65.8% (active)
Cc1ccc(-n2ncc3c(Nc4cccc(C(=O)O)c4)ncnc32)cc1	-200% (active)
COc1ccc(OCc2ccc(-c3nc4ccccc4c(=O)n3N)o2)cc1	-143% (active)
O=C(Nc1cccnc1Cl)c1cc(-c2ccccc2O)on1	-179% (active)
Cc1ccn2cc(-c3nonc3C)cc2c1	-128% (active)
COC(=O)c1ccc(CNC(=O)c2ccc3oc(C(C)C)nc3c2)cc1	-95.9% (active)
CC(=O)Nc1ccc(-c2nc3ccccc3o2)cc1	-91.4% (active)
Cc1ccc(NC(=O)Nc2ccc3oc(C)nc3c2)cc1	-272% (active)
Cn1c(Nc2cccc(Cl)c2)nc2ccccc21	-63.6% (active)
Cc1csc(NC(=O)c2ccc(C)s2)n1	-174% (active)
COc1cc(OC)cc(C(=O)Nc2ccc(-c3nc4ccccc4o3)c(O)c2)c1	-61.8% (active)
COC(=O)c1ccc2c(C(C)(C)O)c(C(C)(C)O)[nH]c2c1	-87.7% (active)
Cc1c(C(=O)N2CCCc3ccccc32)sc2nc(-c3ccccc3)cn12	-83.5% (active)
C=CCNC(=O)c1ccc2c3n(nc2c1)-c1ccc(C)cc1CO3	-197% (active)

SMILES	activity score
Cn1ccc(NC(=O)Nc2ccc(Cl)cc2)n1	-80.2% (active)
Cc1cccc(-n2ncc(Cl)c(Cl)c2=O)c1	-220% (active)
CC(C)=CCc1c(O)c(CC=C(C)C)c2occ(-c3ccc(O)cc3)c(=O)c2c1O	-75.6% (active)
Cc1nc(-c2ccccc2)sc1C(=O)/C=C/N(C)C	-76.2% (active)
Cc1ccc(CSc2nc3[nH]ncc3c(=O)[nH]2)cc1	-78% (active)
C1=C(CCNc2ncnc3c2cnn3-c2ccccc2)CCCC1	-141% (active)
O=C(Nc1ccc(OC(F)(F)F)cc1)c1ccc2c(c1)no[n+]2[O-]	-72.3% (active)
c1ccc(CN2CCC(N=C3NN=C(c4ccc5c(c4)OCCO5)CS3)CC2)cc1	-223% (active)
Cc1cccc(NC(=O)c2ccc3ccccc3n2)n1	-103% (active)
CC(=O)NCC(=O)N1CCC(n2nccc2NC(=O)CCCc2ccccc2)CC1	-67.3% (active)
Cc1ccc(SCC(=O)Nc2ccc3c(c2)OCCO3)cc1	-96.9% (active)
O=C(Cn1cnc2c(cnn2-c2ccccc2)c1=O)NCc1ccccc1	-148% (active)
CCOC(=O)c1nc(-c2ccc3c(c2)OCO3)[nH]c1C	-109% (active)
Cc1csc(NC(=O)Nc2ccccc2[N+](=O)[O-])n1	-255% (active)
COc1ccc(NC(=O)c2ccc(OC)cc2)cc1	-63% (active)
C/C(=N\NC(=O)Cc1ccc(Cl)cc1)c1ccccn1	85.6%
CCOc1ccc(NC(=O)c2ccc(NC(=O)COC(=O)c3ccc(NC(=O)CC#N)cc3)cc2)cc1	-88.1% (active)
CSC(=S)N/N=C/c1c[nH]c2ccccc12	-107% (active)
CN(c1cccc(NC(=O)Nc2ccc(Cl)cc2)c1)S(C)(=O)=O	-112% (active)
O=C(Nc1ccccc1)Nc1nc2ccccc2s1	-64.8% (active)
CC[C@H]1CN2CCc3cc(OC)c(OC)cc3[C@@H]2C[C@@H]1C[C@H]1NCCc2cc(OC)c(OC)cc21	109%
Nc1cc(N)nc(SCc2cccc(F)c2)n1	-147% (active)
Cc1ccc(C(=O)Nc2nc3ccc(Cl)cc3s2)o1	-183% (active)

SMILES	activity score
Cn1c(=O)n(C)c2cc(C(=O)Nc3ccc(Br)cc3)ccc21	-80.7% (active)
Cc1cccc(C(=O)Nc2ccc3c(c2)C(=O)N(CC(C)C)C3=O)c1	-149% (active)
Cc1c(NC(=O)c2cc(-c3ccc(Cl)s3)nc3ccccc23)c(=O)n(-c2ccccc2)n1C	-105% (active)
Cc1ccc(NC(=O)c2ccn(C(=O)Nc3ccccc3)n2)c(C)c1	-69.3% (active)
CC(=O)Oc1ccc(C(=O)Nc2nccs2)cc1	-98% (active)
COc1ccccc1-c1nnc(SCC(=O)Nc2ccccc2)o1	-187% (active)
Oc1c(CN2CCN(c3ccc(F)cc3)CC2)cc(Cl)c2cccnc12	69.6%
COCCCNC(=S)NC(=O)c1ccccc1	-88.8% (active)
O=c1cc(-c2ccccc2)[nH]c2cc(F)ccc12	93.3%
Cc1n[nH]c(C)c1S(=O)(=O)N1CCCC(C(=O)Nc2ccc(Br)cc2)C1 (stereo not drawn)	-116% (active)
CC1CCC(NC(=O)c2ccc(N3CCCC3=O)cc2)CC1 (stereo not drawn)	-64.3% (active)
Cc1ccc(-n2nc3ccc(NC(=O)/C=C/c4ccco4)cc3n2)cc1C	-154% (active)
CCCCOc1ccc(CSC(=N)N)cc1[N+](=O)[O-]	-91.9% (active)
COc1cc(NC(=O)c2cccs2)ccc1NC(=O)c1ccccc1Cl	-62.1% (active)
CNS(=O)(=O)c1ccc(NC(=O)Nc2ccc3c(c2)OCO3)cc1	-63.6% (active)
C=C(C)CSc1nc(N)c2c3c(sc2n1)CCC3	-152% (active)
CC(=O)c1ccc(S(=O)(=O)N2CCN(C(=O)/C=C/c3ccc4ccccc4n3)CC2)cc1	62.4%
O=C1N=C(N2CCOCC2)S/C1=C\C=C/c1ccccc1	-170% (active)
CC1CCCCC1NC(=O)/C(C#N)=C/C=C/c1ccccc1[N+](=O)[O-] (stereo not drawn)	-239% (active)
COC(=O)c1ccc(Nc2ncnc3sccc23)cc1	-125% (active)
COc1ccc(Cc2nnc(N/N=C/c3ccccc3O)[nH]c2=O)cc1OC	91.4%
O=C(Nc1cccc(O)c1)c1ccc(C(=O)c2ccccc2)o1	-120% (active)
